Source: PubChem BioAssay
EPAC1 antag – antagonists of human EPAC1; EPAC1 GEF assay, Rap1b-BODIPY-GDP exchange fluorescence; O95398; 360,000 tested, 0.14% active; Potency, µM (doses to about 115 µM), for inactives: at the highest dose activity change, negative = inhibition, usual class: inhibitors; AID 720709;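 also: plate controls were vehicle for no effect and positive control for full effect; nearly all actives have a fitted effect of over 50% in size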
EPAC2 agonist – activates human EPAC2 exchange factor; Potency, µM (highest dose often 154 µM), without a hit: top-dose activation, actives largely listed as activators; AID 720711; 360,000 tested, 0.079% active; Q8WZA2; EPAC2 activation, biochemical qHTS; response scale: 100% = 6.5 mM cAMP response; also: nearly all actives have a fitted effect of over 50% in size
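Compounds were titrated in qHTS against a Rap1B-BODIPY-GDP (250 nM) complex with EPAC2 (100 nM) and GDP (50 uM). BODIPY-GDP release tracked at 480/540 nm over 30 min at room temperature, normalized to 6.5 mM cAMP.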
EPAC2 antagonist – antagonists of human EPAC2; Q8WZA2; 360,000 tested, 0.18% active; EPAC2 GEF exchange of Rap1B-BODIPY-GDP, fluorescence; Potency, µM (series often up to 114 µM), inactives show at the top dose activity, negative = inhibition, actives largely listed as inhibitors; AID 720708; also: % is scaled to controls: 0 for no effect and ±100 for the full control effect; nearly all actives have a fitted effect of over 45% in size
EPAC1 agonist – activates human EPAC1 exchange factor | O95398 | EPAC1 agonist qHTS, biochemical assay; response scale: 100% = response to 6.5 mM cAMP | Potency, µM (doses to about 154 µM), inactives show at the top dose activation, most hits filed as activators | 360,000 tested, 0.073% active | AID 720707; also: nearly all actives have a fitted effect of over 60% in size
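Read-out is the fluorescence drop as BODIPY-GDP leaves Rap1B (480 nm excitation, 540 nm emission), recorded every 5 minutes over 30 minutes. Reactions held 100 nM EPAC1, 250 nM Rap1B–BODIPY-GDP and 50 uM GDP, with 6.5 mM cAMP setting full activation.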
USP1-UAF1 inh – inhibitors of human USP1/UAF1 deubiquitinase. 390,000 tested, 0.23% active. Potency, µM (highest dose often 57.1 µM), for the others: at the top dose activity change, negative = inhibition, usual class: inhibitors. recombinant USP1/UAF1, Ub-Rhodamine cleavage fluorescence; also: % is scaled to controls: 0 for no effect and ±100 for the full control effect; nearly all actives have a fitted effect of over 60% in size
Target sequence (O94782 whole entry, looked up): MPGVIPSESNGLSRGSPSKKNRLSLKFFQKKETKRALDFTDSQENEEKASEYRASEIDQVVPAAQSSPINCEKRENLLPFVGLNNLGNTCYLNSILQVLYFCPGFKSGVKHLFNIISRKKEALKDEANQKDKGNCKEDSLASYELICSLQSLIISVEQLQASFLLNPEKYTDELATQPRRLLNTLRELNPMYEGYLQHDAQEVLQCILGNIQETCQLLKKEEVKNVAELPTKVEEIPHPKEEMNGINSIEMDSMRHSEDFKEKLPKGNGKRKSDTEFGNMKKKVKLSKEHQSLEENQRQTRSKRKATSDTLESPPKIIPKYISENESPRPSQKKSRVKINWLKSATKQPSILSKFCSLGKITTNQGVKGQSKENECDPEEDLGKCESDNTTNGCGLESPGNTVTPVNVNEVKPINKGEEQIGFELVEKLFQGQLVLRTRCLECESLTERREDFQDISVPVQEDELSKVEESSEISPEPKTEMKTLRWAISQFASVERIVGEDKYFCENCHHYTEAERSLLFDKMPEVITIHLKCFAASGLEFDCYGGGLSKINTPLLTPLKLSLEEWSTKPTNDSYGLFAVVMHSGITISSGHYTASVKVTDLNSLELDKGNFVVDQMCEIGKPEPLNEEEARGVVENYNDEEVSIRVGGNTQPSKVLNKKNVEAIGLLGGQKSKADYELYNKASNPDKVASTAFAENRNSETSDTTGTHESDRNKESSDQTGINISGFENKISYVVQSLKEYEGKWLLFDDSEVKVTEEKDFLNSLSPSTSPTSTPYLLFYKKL
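Step one: compound is pinned into 1nM USP1/UAF1 in HEPES pH 7.8 buffer with TCEP. Step two: 15 min room-temperature incubation. Step three: Ub-Rho (150nM final) starts cleavage, tracked by fluorescence over six one-minute reads.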
* = called active by the depositor; ? = inconclusive; · = not tested or not shown; ! = not active in a repeat; [ ] = another dose, or the depositor's remark. Rows were chosen to be rich in hits. Some 0.44% of all compounds tested hit in one or more screens of this group. Calls follow the shape of the dose curve; as a rule, active = well fitted curve in the direction sought with a large enough effect; inconclusive = small, poorly fitted or top-dose-only effect, or another doubt; inactive = no such curve, though single readings can be large; an effect the other way counts as inactive or inconclusive. Potency is read from the fitted curve at half-maximal effect.

SMILES	EPAC1 antag	EPAC2 agonist	EPAC2 antagonist	EPAC1 agonist	USP1-UAF1 inh
Cc1sc(N)c(C(=O)c2ccccc2Cl)c1C	19%	7%	32µM*	9%	-23%
Cc1cccc(-c2nc(CN3CCCC(C(=O)NCCc4ccc(Cl)cc4)C3)c(C)o2)c1 (configuration not stated)	·	·	·	·	-33%
C=CCn1c(C)c(/C=C/c2cc[n+](C)cc2)c2ccccc21	32%	20%	29%	?	35µM*
O=C(NCc1cc(C(F)(F)F)ccc1Cl)c1cccc2c1C(=O)c1ccc(N3CCCCC3)cc1S2(=O)=O	-3%	29%	372%	11%	20µM*
CCN1CCC(N(Cc2cccc(OC)c2)C(=O)Nc2cccc(C(F)(F)F)c2)CC1	·	·	·	·	-34%
CC(NC(=O)/C(C#N)=C/c1ccc(N2CCOCC2)cc1)c1ccccc1 (configuration not stated)	-23%	?	-3%	89µM*	-10%
Cc1ccc(C)c(Cn2c3ccccc3c3cnn(CC(=O)NCCC4=CCCCC4)c(=O)c32)c1	·	·	·	·	8%
COc1cc2c(cc1OC)-c1cc3ccc4c(c3c[n+]1CC2)OCO4	6%	?	3%	?	25µM*
Cc1ccc(S(=O)(=O)c2nc(-c3ccco3)oc2SC(C)C)cc1	-11%	13%	56µM*	11%	?
Cc1ccccc1-c1cc2c(nn1)-c1ccccc1C2=O	-18%	-2%	-1%	10%	32µM*
CCOC(=O)C1CCN(C(=O)C2CCN(S(=O)(=O)c3c(C)noc3/C=C/c3ccc(C)cc3)CC2)CC1	·	·	·	·	-17%
CCSc1nnc(-c2sc3nnc(-c4ccccc4)c(-c4ccccc4)c3c2N)o1	-11%	100µM*	168%	2%	18µM*
Cc1nn(C(=O)c2ccccc2)c(C)c1Sc1ccc(Cl)cc1	·	·	·	·	-8%
Cc1nn(CCc2nn[nH]n2)c2nc(-c3ccc(Br)cc3)cc(C(F)(F)F)c12	-28%	-20%	32µM*	-14%	-12%
CC(C)(C)C(=O)Cn1c(=O)n(-c2ccc(Cl)c(Cl)c2)c(=O)c2c3c(sc21)CCCC3	·	·	·	·	-5%
Cn1c(SCC(=O)Nc2cccc(C(=O)O)c2)nnc1-c1cc2cc(Br)ccc2o1	35µM*	3%	-8%	63µM*	-1%
COc1cccc(-c2nc(SCC(=O)Nc3nc(-c4ccccc4)c(C)s3)[nH]c(=O)c2C#N)c1	?	-2%	25µM*	2%	-17%
Cc1c(N=C2C=C(Br)C(=O)C(Br)=C2)c(=O)n(-c2ccccc2)n1C	-19%	-7%	1%	-5%	?
CCN(CC)c1nc2ccccc2nc1C(C#N)C(=O)NCCc1ccccc1 (configuration not stated)	-8%	-133%	32µM*	14%	150%
CC1=NN(c2ccccc2)C(=O)/C1=C/c1c(O)n(-c2ccc(F)c(Cl)c2)[nH]c1=O	50µM*	-18%	89µM*	-18%	-16%
COC(=O)c1ccc(/C=C(\C#N)C(=O)NC(C)c2ccccc2)cc1 (configuration not stated)	0%	21%	1%	12%	-13%
O=C1NC(=S)S/C1=C\c1cccc([N+](=O)[O-])c1	?	3%	50µM*	-5%	?
COc1cc(/C=C2\SC(=S)N(NS(=O)(=O)c3ccccc3)C2=O)cc(OC)c1OC	?	5%	50µM*	3%	-8%
COc1ccc2ccc3c(c2c1)N=C[C@]1(O3)N(C)c2ccccc2C1(C)C	?	5%	0%	14%	?
O=C(O)CN1C(=O)/C(=C\c2cccc(OCc3ccccc3F)c2)SC1=S	?	0%	89µM*	6%	-18%
SMILES	EPAC1 antag	EPAC2 agonist	EPAC2 antagonist	EPAC1 agonist	USP1-UAF1 inh
O=C(O)CN1C(=O)/C(=C\c2cc(Br)ccc2OCc2ccccc2F)SC1=S	?	0%	56µM*	6%	?
CCOc1ccc(N2CC(C(=O)Nc3cccc(S(=O)(=O)N4CCCCC4)c3)CC2=O)cc1 (configuration not stated)	?	3%	-1%	4%	-11%
C=CCOc1ccc(C2C(C(=O)c3cccs3)=C(O)C(=O)N2c2nnc(C)s2)cc1 (configuration not stated)	8%	-72%	11%	-11%	48%
CCCC[C@@H]1C[C@H]1[C@@H](NC(=O)c1ccco1)c1ccc(Cl)cc1	-19%	2%	8.9µM*	-20%	-22%
Cc1ccc2[nH]cc(/C=C/c3cc[n+](C)cc3)c2c1	72%	?	65%	100µM*	28µM*
O=C(CSc1nc(O)cc(=O)n1-c1ccccc1)Nc1ccc2c3c(cccc13)CC2	79µM*	4%	1%	-2%	-4%
CC(=O)Nc1scc(-c2ccccc2)[n+]1-c1ccc(C)cc1	-5%	3%	32µM*	2%	-16%
Clc1cccc(Cl)c1C1Nc2cccc3cccc(c23)N1	?	10%	56µM*	7%	-9%
CCN(CC)S(=O)(=O)c1ccc(C(=O)OCCN2C(=O)c3cccc4c(N5CCOCC5)ccc(c34)C2=O)cc1	49%	-68%	118%	?	?
Cc1ccccc1CSc1nc2cccnc2n1Cc1ccc(C(=O)NC2CC2)cc1	·	·	·	·	-2%
Cn1c(SCC(=O)Nc2cccc(Br)c2)nnc1-c1cc2ccccc2o1	11%	3%	17%[57.1 µM]	-7%	-23%
CCSc1nc2ccccc2c(=O)n1C1CCOC(C)(C)C1 (configuration not stated)	-11%	19%	40µM*	3%	-25%
CCc1nnc2c(N3CCN(c4cccc(C)c4)C(C)C3)nc3ccccc3n12 (configuration not stated)	·	·	·	·	-23%
CC(=O)NCCNc1nc2c(-c3cccc(C)c3)nnn2c2ccc(Cl)cc12	·	·	·	·	-14%
CCn1cc(C(=O)N2CCN(c3ccccc3OC)CC2)c(=O)c2cc(S(=O)(=O)N3CCC(C)CC3)ccc21	·	·	·	·	-18%
O=C1/C(=C/c2cccc(F)c2)SC(=S)N1NS(=O)(=O)c1ccccc1	40µM*	-5%	18µM*	-13%	-16%
Nc1ccc2c(c1)C(=O)c1ccccc1-2	-26%	10%	-18%	16%	-7%
CCOc1ccc2nc(NC3=NC(c4ccc(OC)cc4)CC(=O)N3)nc(C)c2c1 (configuration not stated)	50µM*	?	32µM*	?	?
COc1ccc(NC(=O)c2c(NCc3cccs3)sc3c2CCCCC3)c(OC)c1	·	·	·	·	-17%
